Common to all, as to experiment: NCI-60 one-dose screen, 48 h (100 = growth as untreated, 0 = no growth, -100 = all killed)
One assay deals with NCI-H23 lung. The following applies: 10 µM unless noted.
In another assay the test system is NCI-H226 lung. As to conditions: 10 µM unless noted.
For the next assay, the system named is NCI-H322M lung. The following applies: 10 µM unless noted.
For another assay, the system named is HOP-62 NSCLC. As to conditions: 10 µM unless noted.
The next assay relates to NCI-H460 lung. The following applies: 10 µM unless noted.
A further assay relates to HOP-92 NSCLC. The following applies: 10 µM unless noted.
In a further assay the test system is NCI-H522 lung. The following applies: 10 µM unless noted.
The test system of a further assay is A549/ATCC NSCLC. As to conditions: 10 µM unless noted.
In a further assay the test system is 786-0 renal. The following applies: 10 µM unless noted.
In a further assay the test system is COLO 205 colon. As to conditions: 10 µM unless noted.
The next assay concerns DU-145 prostate. The following applies: 10 µM unless noted.
In another assay the test system is K-562 leukemia. As to conditions: 10 µM unless noted.
In another assay the test system is MALME-3M melanoma. As to conditions: 10 µM unless noted.
The next assay concerns MDA-MB-231 breast. As to conditions: 10 µM unless noted.
A further assay deals with RXF 393 renal. As to conditions: 10 µM unless noted.
Another assay relates to SF-268 CNS. As to conditions: 10 µM unless noted.
For a further assay, the system named is SF-295 CNS. The following applies: 10 µM unless noted.
The next assay has as its system SF-539 CNS. As to conditions: 10 µM unless noted.
The test system of a further assay is UACC-257 melanoma. As to conditions: 10 µM.
The subject of another assay is M14 melanoma. As to conditions: 10 µM unless noted.

SMILES strings stand for the structures. The panel holds about 83,000 compounds, 20% with a hit somewhere; the sample as a whole holds those more often.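 Single-dose data. Exposure time 48 hours. Values below 10 considered active.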 Values without a mark were called inactive. Activity calls are given as the source filed them.

As for `Oc1ccc(CSc2nnc(-c3ccccc3)o2)c2cccnc12`, the growth in the assay on NCI-H23 lung was 27.8%; in the assay with NCI-H226 lung, 51.2%; in the assay with NCI-H322M lung, 25.7%; in the assay on HOP-62 NSCLC it was 13.8%; in the assay on NCI-H460 lung, 2.23% (active); in the assay with HOP-92 NSCLC, -3.86% (active). The growth was 22.6% with NCI-H522 lung; 17.6% with A549/ATCC NSCLC; 24.5% in the assay with 786-0 renal; 98.9% in the assay with COLO 205 colon; 30% in the assay on DU-145 prostate; 10.4% with K-562 leukemia. Moreover, the growth with MALME-3M melanoma is 36.1%; in the assay on MDA-MB-231 breast, 47%; with RXF 393 renal, 24.5%; in the assay with SF-268 CNS, 21.8%; with SF-295 CNS, 2.18% (active); in the assay with SF-539 CNS it was 13.2%. In addition, the growth in the assay on UACC-257 melanoma is 6.39% (active); in the assay with M14 melanoma, 15.5%.
As to `CCc1ccc(NC(=O)N[C@@H](Cc2cccc(F)c2)C(=O)N[C@@H]2C(=O)N3CCC[C@H]3C(=O)N3CCCC[C@H]3C(=O)N[C@@H](CO)C(=O)N3C[C@H](C)C[C@H]3C(=O)O[C@H]2C)c(F)c1`, the growth in the assay with NCI-H23 lung was 32.9%; with NCI-H226 lung, -1.86% (active); in the assay with NCI-H322M lung, 51.1%; in the assay on HOP-62 NSCLC, 37.8%; in the assay with NCI-H460 lung, 14.4%; in the assay with HOP-92 NSCLC, 2.76% (active). Besides, the growth in the assay with NCI-H522 lung is 20.1%; with A549/ATCC NSCLC it was 36.3%; with 786-0 renal it was 44.1%; in the assay on COLO 205 colon it was -50.4% (active); in the assay on DU-145 prostate it was 26.9%; in the assay with K-562 leukemia, 20.1%. The growth with MALME-3M melanoma is 41.5%; in the assay with MDA-MB-231 breast it was 35.2%; in the assay with RXF 393 renal, -11.7% (active); with SF-268 CNS, 30.6%; with SF-295 CNS it was 15.8%; in the assay on SF-539 CNS, 39.8%. For the same compound, the growth is 16% in the assay with UACC-257 melanoma and 21.4% with M14 melanoma.
Regarding `CCNC(=O)Oc1ccc(/C(=C(/C)c2ccccc2)c2ccc(OCCN3CCCC3)cc2)cc1`, the growth was 74.6% in the assay on NCI-H23 lung; 96.6% with NCI-H226 lung; 93.2% with NCI-H322M lung; 89.9% with HOP-62 NSCLC; 76.2% in the assay with NCI-H460 lung; 61.9% in the assay with HOP-92 NSCLC. Moreover, the growth in the assay on NCI-H522 lung was 83.3%; in the assay on A549/ATCC NSCLC, 74.9%; in the assay with 786-0 renal, 36.7%; with COLO 205 colon, 75.5%; in the assay with DU-145 prostate, 89.5%; with K-562 leukemia, 11.3%. Moreover, the growth in the assay with MALME-3M melanoma is 30%; with MDA-MB-231 breast, 66.7%; in the assay on RXF 393 renal, 54.6%; with SF-268 CNS, 80.3%; in the assay with SF-295 CNS it was 60.5%; in the assay with SF-539 CNS it was 49.7%. Also, the growth in the assay with UACC-257 melanoma was -3.88% (active); with M14 melanoma, 24.3%.
On to `Cc1ccc(Cc2cnc(NC(=O)/C(C#N)=C/c3ccc(-c4ccc(Cl)cc4)o3)s2)cc1`, for which the growth in the assay with NCI-H23 lung was 91.3%; with NCI-H226 lung it was 117%; with NCI-H322M lung it was 84.9%; in the assay with HOP-62 NSCLC, 101%; in the assay with NCI-H460 lung, 83.8%; in the assay on HOP-92 NSCLC it was 66.9%. Also, the growth with NCI-H522 lung was 96.9%; with A549/ATCC NSCLC, 103%; with 786-0 renal, 99.9%; in the assay on COLO 205 colon it was 93.8%; with DU-145 prostate, 84%; in the assay with K-562 leukemia it was 88.7%. In addition, the growth was 98.8% in the assay with MALME-3M melanoma; 97.4% in the assay on MDA-MB-231 breast; 61% in the assay with RXF 393 renal; 95.3% with SF-268 CNS; 102% in the assay on SF-295 CNS; 98.4% in the assay with SF-539 CNS. Besides, the figures for the growth with UACC-257 melanoma and in the assay on M14 melanoma were 100% and 95.9%, respectively.
For the compound `COc1ccc(-c2nnc(/N=C3/C(=O)Nc4ccc(Br)cc43)o2)cc1`, the growth is 95.5% in the assay on NCI-H23 lung; 101% in the assay with NCI-H226 lung; 93.9% in the assay on NCI-H322M lung; 106% with HOP-62 NSCLC; 101% in the assay on NCI-H460 lung; 97.1% in the assay with HOP-92 NSCLC. Also, the growth in the assay with NCI-H522 lung is 98.6%; with A549/ATCC NSCLC, 104%; with 786-0 renal it was 103%; in the assay with COLO 205 colon, 105%; in the assay with DU-145 prostate it was 101%; in the assay on K-562 leukemia it was 93.1%. The growth in the assay with MALME-3M melanoma was 98.4%; with MDA-MB-231 breast, 108%; with RXF 393 renal it was 112%; in the assay on SF-268 CNS it was 99.3%; in the assay on SF-295 CNS, 99.2%; in the assay with SF-539 CNS, 97.9%. Further, the growth with UACC-257 melanoma is 106%; with M14 melanoma, 101%.
For the compound `C#C[C@]1(O)CC[C@H]2[C@@H]3CC=C4c5sc(C6CC6)nc5CC[C@]4(C)[C@H]3CC[C@@]21C`, the growth in the assay with NCI-H23 lung is 86.4%; in the assay with NCI-H226 lung, 94.6%; in the assay on NCI-H322M lung, 84.1%; in the assay on HOP-62 NSCLC, 100%; in the assay on NCI-H460 lung it was 82.2%; in the assay with HOP-92 NSCLC, 120%. Besides, the growth with NCI-H522 lung is 81.6%; with A549/ATCC NSCLC it was 72.5%; in the assay with 786-0 renal it was 51.2%; in the assay on COLO 205 colon it was 119%; in the assay with DU-145 prostate, 92.3%; in the assay on K-562 leukemia, 35.3%. In addition, the growth with MALME-3M melanoma was 107%; in the assay with MDA-MB-231 breast, 91.3%; in the assay with RXF 393 renal it was 5.22% (active); in the assay with SF-268 CNS, 86.5%; in the assay on SF-295 CNS, 43.7%; in the assay on SF-539 CNS, 66.4%. Besides, the growth in the assay on UACC-257 melanoma is 78.9%; with M14 melanoma, 77.9%.
Regarding `O=c1c2ccccc2nc(COc2ccccc2)n1/N=C/C=C/c1ccccc1`, the growth was 95.9% in the assay with NCI-H23 lung; 98.1% in the assay on NCI-H226 lung; 93% in the assay with NCI-H322M lung; 98.6% with HOP-62 NSCLC; 99.1% in the assay on NCI-H460 lung; 102% in the assay on HOP-92 NSCLC. Besides, the growth in the assay on NCI-H522 lung was 81.4%; with A549/ATCC NSCLC it was 100%; in the assay with 786-0 renal it was 100%; in the assay with COLO 205 colon it was 113%; in the assay with DU-145 prostate it was 104%; in the assay with K-562 leukemia, 109%. Also, the growth with MALME-3M melanoma is 96.9%; in the assay with MDA-MB-231 breast, 93.4%; in the assay with RXF 393 renal, 101%; in the assay with SF-268 CNS it was 97.5%; with SF-295 CNS it was 102%; in the assay with SF-539 CNS, 100%. Further, the growth with UACC-257 melanoma is 95.3%; with M14 melanoma, 97.8%.

Source of the values: PubChem BioAssay (NCI).
